The supplement of paper PMC10981050
Values joined by “and” are separate entries in the source; they are usually repeats but may differ in a detail not shown here. Equal entries are not always repeated. Structures can show the parent of a compound that is named as a salt.

Legend:
Assay in all cases: cell viability relative to vehicle control; higher = less cytotoxic
Settings in all cases: 10 µM
[1] = system: K562
Method in brief: (§1)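 Four leukaemia lines, as CRISPR-edited mutant clones and isogenic wild-type clones, were tested against Selleck bioactive, kinase and epigenetic probe libraries after removal of identity-inconsistent compounds. Cells were exposed to a single 10 µM dose for 48 h, and CellTiter-Glo luminescence was then read. Viability was calculated relative to the on-plate vehicle control.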

[2] = system: MARIMO
Method in brief: as §1

[3] = system: MOLM14
Method in brief: as §1

[4] = system: OCI-AML2
Method in brief: as §1

| SMILES | cell viability ([1]; SRSF2 genotype: SRSF2 P95H/wt) | cell viability ([1]; SRSF2 genotype: SRSF2 wt/wt) | cell viability ([2]; SRSF2 genotype: SRSF2 P95H/wt) | cell viability ([2]; SRSF2 genotype: SRSF2 wt/wt) | cell viability ([3]; SRSF2 genotype: SRSF2 P95H/wt) | cell viability ([3]; SRSF2 genotype: SRSF2 wt/wt) | cell viability ([4]; SRSF2 genotype: P95H/wt) | cell viability ([4]; SRSF2 genotype: wt/wt) |
| --- | --- | --- | --- | --- | --- | --- | --- | --- |
| CCNC(=O)c1noc(-c2cc(C(C)C)c(O)cc2O)c1-c1ccc(CN2CCOCC2)cc1 [Luminespib (AUY-922, NVP-AUY922)] | 16.9% and 29.2% | 25.6% | 32.3% | 26% | 1.2% | 1.31% | 12.3% | 20.7% |
| Nc1nonc1C(=Nc1ccc(F)c(Cl)c1)NO | 97% and 107% | 101% | 92% | 97.2% | 93.8% | 100% | 98.2% | 111% |
| c1ccc(-c2[nH]ncc2-c2ccnc3ccccc23)nc1 | 105% and 109% | 105% | 107% | 106% | 109% | 104% | 112% | 105% |
| CCC[C@H](Nc1nc(-c2ccc(NC(=O)NCC)c(OC)c2)ncc1C)c1cccnc1 | 10.5% and 35.4% | 31.9% | 7.27% | 10% | 1.24% | 1.12% | 0.85% | 2.78% |
| CN1Cc2c(ccc3c2OCO3)[C@@]2(C)[C@@H](O)Cc3cc4c(cc3[C@@H]12)OCO4 [Corynoline] | 18.7% and 28.5% | 24.2% | 8.07% | 9.1% | 8.94% | 3.23% | 5.69% | 13% |
| COc1cc2c3cc1Oc1c(OC)c(OC)cc4c1[C@@H](Cc1ccc(O)c(c1)Oc1ccc(cc1)C[C@@H]3N(C)CC2)N(C)CC4 [Berbamine] | 62.8% and 49.4% | 57.5% | 72.7% | 67.2% | 72.8% | 67.6% | 39.3% | 54.9% |
| O=Cc1ccc(O)c(O)c1 [3,4-Dihydroxybenzaldehyde] | 95.8% and 92.8% | 93.7% | 77.4% | 91.9% | 91.3% | 99.4% | 88.9% | 92.4% |
| CC[C@H]1OC(=O)[C@H](C)[C@@H](O[C@H]2C[C@@](C)(OC)[C@@H](O)[C@H](C)O2)[C@H](C)[C@@H](O[C@@H]2O[C@H](C)C[C@H](N(C)C)[C@H]2O)[C@](C)(O)C[C@@H](C)CN(C)[C@H](C)[C@@H](O)[C@]1(C)O [Azithromycin] | 90.3% and 86.4% | 89.5% | 83.2% | 90.4% | 92.1% | 89.4% | 75.7% | 82.3% |
| O=C(O)[C@]1(Cc2cccc(Nc3nccs3)n2)CC[C@@H](Oc2cccc(Cl)c2F)CC1 | 17.3% and 19.3% | 18.6% | 66.6% | 68.2% | 27.7% | 20.6% | 17.8% | 24.8% |
| O=C(Nc1nc2cccc(-c3ccc(CN4CCS(=O)(=O)CC4)cc3)n2n1)C1CC1 | 89.3% and 94.9% | 84.5% | 71.2% | 73% | 48.1% | 45.3% | 20.1% | 41.7% |
| CC[C@H](Nc1ncnc2[nH]cnc12)c1nc2cccc(F)c2c(=O)n1-c1ccccc1 | 84.3% and 82.3% | 88.8% | 65.6% | 70.5% | 57.3% | 54.8% | 51.2% | 58.6% |
| C=C[C@]1(C)C[C@@H](OC(=O)CSCCN(CC)CC)[C@]2(C)[C@H](C)CC[C@]3(CCC(=O)[C@H]32)[C@@H](C)[C@@H]1O [Tiamulin] | 83.5% and 81.7% | 90.1% | 75.6% | 92.8% | 84% | 87.9% | 86.1% | 79.5% |
| O=C(Nc1cc2cc[nH]c2cn1)c1ccccc1 | 45.9% and 44.5% | 43% | 43.3% | 45.8% | 49.3% | 51.1% | 38.6% | 39.3% |
| COc1ccc2cc3[n+](cc2c1OC)CCc1cc2c(cc1-3)OCO2 [Berberine Sulfate] | 62.4% and 69.2% | 72.4% | 66.7% | 59.5% | 71% | 75.3% | 49.8% | 46.2% |
| Cn1nnnc1SCC1=C(C(=O)O)N2C(=O)[C@@H](NC(=O)[C@H](OC=O)c3ccccc3)[C@H]2SC1 [S3638 Cefamandole (nafate).cdx] | 103% and 97.5% | 102% | 97.5% | 103% | 99.4% | 104% | 97.7% | 97.6% |
| OCCN(CCO)c1nc(N2CCCCC2)c2nc(N(CCO)CCO)nc(N3CCCCC3)c2n1 [Dipyridamole (Persantine)] | 95.7% and 95.1% | 94.8% | 93.1% | 114% | 111% | 107% | 99.9% | 108% |
| CCn1c(=O)c(-c2ccc(-c3cncs3)cc2Cl)cc2cnc(Nc3ccc(N4CCN(C)CC4)cc3)nc21 | 86.2% and 86.7% | 74.6% | 75.6% | 75.9% | 46.6% | 53.2% | 71% | 61.2% |
| Cc1nc(Nc2ncc(C(=O)Nc3cc(NC(=O)c4cccc(C(F)(F)F)c4)ccc3C)s2)cc(N2CCN(CCO)CC2)n1 | 11.4% and 16% | 20.1% | 50% | 63% | 12.2% | 13.8% | 55.5% | 57.3% |
| O=C(Nc1cnn2ccc(N3CCC[C@@H]3c3cc(F)ccc3F)nc12)N1CC[C@H](O)C1 [LOXO-101(sulfate)] | 104% and 105% | 104% | 113% | 118% | 97.6% | 104% | 98.2% | 104% |
| CCn1cc(-c2ccnc3[nH]c(-c4cccc(CN(C)C)c4)cc23)c(-c2ccc(NC(=O)N(C)C)cc2)n1 | 36.2% and 51.2% | 45.9% | 30.3% | 27% | 1.95% | 2.96% | 1.06% | 7.2% |
